Test results from PubChem BioAssay AID1159580 (chemical genetic matrix, 2015).
About 2,000 (36%) of roughly 5,500 compounds were called active. Inconclusive results (about 18%) are left out. Rule as the data show it: active = normalized growth mostly below about 0.91 (no sharp cut-off); inconclusive = no clear call, values can overlap the other calls; inactive = mostly above about 0.92. The list shows a part of the results.

Assay: chemical genetic growth profiling, strain panel (AID 1159580);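 also: tested at 20 µM; growth read once vehicle control cultures reached saturation at 30 °C; 1 = growth at the plate median or of vehicle wells; lower values mean less growth of the strain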
Details: S. cerevisiae deletion strains, growth OD

Measured: normalized growth

CC1(C)CCCC2(C)C3C1[C@@H](O)C2(C)C[C@H]3O (stereo not given in full)
inactive: locus YAL021C, strain ccr4, hits give low values 1.01 | locus YAL026C, strain drs2, hits give low values 1.04 | locus YAL030W, strain snc1, hits give low values 0.993 | locus YBL061C, strain skt5, hits give low values 1.01 | locus YBR009C, strain hhf1, hits give low values 1.03 | locus YBR023C, strain chs3, hits give low values 1.01 | locus YBR171W, strain sec66, hits give low values 1.04 | locus YBR231C, strain swc5, hits give low values 1.03 | locus YBR279W, strain paf1, hits give low values 1.03 | locus YCL011C, strain gbp2, hits give low values 1.03 | locus YCL016C, strain dcc1, hits give low values 1 | locus YCL061C, strain MRC1, hits give low values 1.02 | locus YCL069W, strain vba3, hits give low values 1.02 | locus YCR088W, strain abp1, hits give low values 1.03 | locus YDL005C, strain med2, hits give low values 1.03 | locus YDL040C, strain nat1, hits give low values 1.01 | locus YDR001C, strain nth1, hits give low values 1.03 | locus YDR069C, strain doa4, hits give low values 0.992 | locus YDR137W, strain rgp1, hits give low values 0.973 | locus YDR159W, strain sac3, hits give low values 0.991 | locus YDR195W, strain ref2 1.02 | locus YDR297W, strain sur2, hits give low values 0.985 | locus YDR334W, strain swr1, hits give low values 1.03 | locus YDR335W, strain msn5, hits give low values 0.995 | locus YDR392W, strain spt3, hits give low values 0.941 | locus YEL003W, strain gim4, hits give low values 1.03 | locus YEL037C, strain rad23, hits give low values 1.03 | locus YEL061C, strain CIN8 (second series), hits give low values 1.03 | locus YER015W, strain faa2, hits give low values 1.03 | locus YER016W, strain bim1, hits give low values 1.01 | locus YER111C, strain swi4, hits give low values 1.03 | locus YER155C, strain BEM2 (second series), hits give low values 1.02 | locus YFR010W, strain ubp6, hits give low values 1.04 | locus YGL167C, strain pmr1, hits give low values 1.01 | locus YGL173C, strain kem1, hits give low values 1.03 | locus YGL227W, strain vid30, hits give low values 1.03 | locus YGL240W, strain doc1, hits give low values 1 | locus YGL253W, strain hxk2, hits give low values 1.03 | locus YHR013C, strain ard1, hits give low values 1.04 | locus YHR027C, strain rpn1, hits give low values 0.998 | locus YHR030C, strain SLT2, hits give low values 0.976 | locus YHR079C, strain IRE1, hits give low values 0.983 | locus YHR142W, strain chs7, hits give low values 1.01 | locus YJL092W, strain hpr5, hits give low values 1.03 | locus YJL095W, strain BCK1 (second series), hits give low values 0.988 | locus YJL095W, strain BCK1, hits give low values 1 | locus YJL115W, strain asf1, hits give low values 1.03 | locus YJL129C, strain trk1, hits give low values 1.05 | locus YJL154C, strain vps35, hits give low values 1.02 | locus YJL164C, strain tpk1, hits give low values 1.01 | locus YJL166W, strain qcr8, hits give low values 1.04 | locus YJL187C, strain SWE1, hits give low values 0.985 | locus YJR066W, strain TOR1, hits give low values 0.923 | locus YKL160W, strain elf1, hits give low values 0.986 | locus YKR026C, strain gcn3, hits give low values 1.02 | locus YKR091W, strain srl3, hits give low values 1.02 | locus YLL001W, strain dnm1, hits give low values 0.994 | locus YLL026W, hits give low values 1.01 | locus YLL041C, strain sdh2, hits give low values 0.995 | locus YLR027C, strain aat2, hits give low values 1 | locus YLR113W, strain HOG1, hits give low values 1.05 | locus YLR221C, strain rsa3, hits give low values 1.02 | locus YLR258W, strain gsy2, hits give low values 1.01 | locus YLR262C, strain YPT6 (second series), hits give low values 1.04 | locus YLR320W, strain mms22, hits give low values 1.07 | locus YLR342W, strain FKS1, hits give low values 1.02 | locus YLR357W, strain rsc2, hits give low values 1.04 | locus YLR370C, strain arc18, hits give low values 1.01 | locus YLR384C, strain iki3, hits give low values 1.02 | locus YML120C, strain ndi1, hits give low values 1.01 | locus YMR058W, strain fet3, hits give low values 1.03 | locus YMR125W, strain sto1, hits give low values 1.04 | locus YMR129W, hits give low values 1.03 | locus YMR205C, strain PFK2, hits give low values 1.01 | locus YMR231W, strain pep5, hits give low values 1.03 | locus YNL071W, strain lat1, hits give low values 1.02 | locus YNL183C, strain NPR1, hits give low values 0.963 | locus YNL209W, strain ssb2, hits give low values 0.997 | locus YNL248C, strain rpa49, hits give low values 0.996 | locus YNL322C, strain KRE1 (second series), hits give low values 1.01 | locus YNR049C, strain mso1, hits give low values 0.993 | locus YOR001W, strain rrp6, hits give low values 1 | locus YOR070C, strain gyp1, hits give low values 1 | locus YOR080W, strain dia2, hits give low values 1.01 | locus YOR083W, strain WHI5, hits give low values 0.999 | locus YOR106W, strain vam3, hits give low values 0.985 | locus YOR231W, strain MKK1, hits give low values 0.977 | locus YOR265W, strain rbl2, hits give low values 1 | locus YOR270C, strain vph1, hits give low values 1.08 | locus YOR290C, strain snf2, hits give low values 0.985 | locus YPL051W, strain arl3, hits give low values 1 | locus YPL078C, strain atp4, hits give low values 1.01 | locus YPL106C, strain sse1, hits give low values 1.06 | locus YPL240C, strain hsp82, hits give low values 0.987 | locus YPL256C, strain CLN2, hits give low values 1
